According to the supplement of paper PMC10646978:

Tested on: RAW-Dual (murine macrophage reporter line)
Test: viability score (confluency relative to resting cells, overnight) (fraction); higher = more viable, active = viable (0.7 or more)
Conditions: modulator concentration 10 µM
Procedure, shortened: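 RAW-Dual macrophages in 384-well plates were exposed overnight to compound at 10 μM final. Confluency was imaged with IncuCyte, and two confluency masks were generated with IncuCyte software over all imaged wells. The viability score is confluency expressed relative to resting cells. Compounds were called viable if both masks exceeded 70% of resting cells.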

Compound | viability score
Oc1ccc(OCc2ccccc2)cc1 | 0.832 (active)
O=C(NCC(O)Cc1ccccc1)Nc1ccc(F)cc1 (stereo not given) | 0.971 (active)
CCC(=O)CC(O)(c1ccccc1)C(F)(F)F (stereo not given) | 0.996 (active)
COc1ccc(C(C)=NNC(=O)Nc2ccccc2)c(OC)c1 | 1.01 (active)
NS(=O)(=O)c1ccc(F)cc1 | 1.02 (active)
Cc1ncsc1C(=O)NC1CCC(F)(F)CC1 | 0.999 (active)
Cn1c2c(c3ccccc31)CCCC2NC=O (stereo not given) | 1 (active)
O=C(NN=Cc1cccc(Cl)c1Cl)c1cc(O)cc(O)c1 | 1.04 (active)
Cc1ccc(OCCOc2ncnc3ccccc23)c(Cl)c1 | 1 (active)
Cc1ccsc1C(=CCCN1CCC[C@@H](C(=O)O)C1)c1sccc1C | 0.997 (active)
CNC(=O)[C@H](Cc1c[nH]c2ccccc12)NC(=O)[C@@H](CC(=O)NO)CC(C)C | 0.995 (active)
Clc1cccc(Nc2nc(-c3ccccn3)cs2)c1 | 0.246 (inactive)
CN1CCN(CC(O)Cn2c3ccccc3c3ccccc32)CC1.O=C(O)C(=O)O (stereo not given) | 1.01 (active)
CCOC(=O)c1c(N2C(=O)C3C4C=CC(O4)C3C2=O)sc2c1CCCC2 (stereo not given) | 0.934 (active)
Cc1cc(OC2CN(C(=O)Cc3c[nH]c4ccccc34)C2)cc(=O)n1C1CC1 | 0.983 (active)
O=C(CSC1CCCCC1)Nc1ccc(Br)cc1 | 0.962 (active)
CN(C)C/C=C/C(=O)Nc1cc2c(Nc3ccc(F)c(Cl)c3)ncnc2cc1O[C@H]1CCOC1 | 0.56 (inactive)
O=S(=O)(NCCn1ccn2nccc12)c1ccccc1Br | 0.983 (active)
CN(C)c1ccc(C=C(C#N)c2nc(-c3cc4ccccc4oc3=O)cs2)cc1 | 1.01 (active)
N[C@@H](CC(=O)N1CCn2c(nnc2C(F)(F)F)C1)Cc1cc(F)c(F)cc1F | 0.998 (active)

Compound | viability score
COc1cc(C)n(CCNC(=O)c2ccccc2C(F)(F)F)c(=O)c1 | 0.941 (active)
Cl.O=C1NCC2(CCN(CCc3ccccc3)CC2)O1 | 0.816 (active)
CC1=NN(C(=O)OC(C)(C)C)C(O)(c2ccncc2)C1 (stereo not given) | 1.03 (active)
O=c1c(O)c(-c2ccccc2)oc2cc(O)ccc12 | 1 (active)
Cc1ccc(C)n1-c1ccc(C(=O)OCC(=O)c2ccc([N+](=O)[O-])cc2)cc1 | 0.976 (active)
O=C(Cn1c(=O)oc2ccccc21)N1Cc2cncnc2C1 | 0.998 (active)
Cc1ccc(C23CC4CC(CC(CN)(C4)C2)C3)cc1.Cl | 0.46 (inactive)
COc1ccc2c(c1)c(CC(=O)O)c(C)n2C(=O)c1ccc(Cl)cc1 | 1 (active)
N#C[C@@H]1CCCN1C(=O)CNC12CC3CC(CC(O)(C3)C1)C2 | 0.993 (active)
Nc1ncnc2c1ncn2C1OC(CO)C(O)C1O (stereo not given) | 1.04 (active)
Cc1cn([C@@H]2C[C@@H](O)[C@H](CO)O2)c(=O)[nH]c1=O | 1.01 (active)
Cc1cc(OCC(O)Cn2cnc3ccccc32)ccc1Cl (stereo not given) | 0.906 (active)
O=C1C(Cl)=C(N2CCCCC2)C(=O)N1c1cc(Cl)c(Cl)cc1Cl | 0.993 (active)
CS(=O)(=O)N(CC(=O)NCCSCc1cccc(Cl)c1)c1ccc(Cl)cc1 | 1 (active)
O=C(CCCn1nc(-c2ccc(F)cc2)ccc1=O)Nc1cc(Cl)ccc1Cl | 1.02 (active)
N#CC(=Cc1cn(Cc2ccccc2Cl)c2ccccc12)c1nn(CCO)c(N)c1C#N | 1.02 (active)
O=C(O)CCCNC(=O)c1ccccc1C(=O)O | 1.03 (active)
CC(C)OCc1ccc(C(=O)Nc2nnc(C(C)C)s2)o1 | 1.01 (active)
CC(=O)Oc1cccc2c1C(=O)c1c(OC(C)=O)cc(C(=O)O)cc1C2=O | 1 (active)
Cc1occc1C(=O)Nc1ccc(F)c(F)c1 | 0.927 (active)
